Records with an inconclusive call do not appear. Where a call stands in place of a potency, no number is given. Activity calls are given as the source filed them. Calls come from the whole dose curve; as a rule, active = well fitted inhibition curve with a large enough effect; inconclusive = small, poorly fitted or top-dose-only effect; inactive = flat fitted curve, though single readings scatter.
What follows are compounds tested against Ubiquitin carboxyl-terminal hydrolase 1 (Homo sapiens) (UniProt O94782) (assay: Inhibitors of USP1/UAF1: Pilot qHTS (AID 504865; note: nearly all actives have a fitted effect of over 35% in size)). Details: purified USP1/UAF1, Ub-rhodamine cleavage fluorescence; series mostly up to 114 µM.
Chain of Ubiquitin carboxyl-terminal hydrolase 1 (Homo sapiens) (O94782 whole entry, looked up): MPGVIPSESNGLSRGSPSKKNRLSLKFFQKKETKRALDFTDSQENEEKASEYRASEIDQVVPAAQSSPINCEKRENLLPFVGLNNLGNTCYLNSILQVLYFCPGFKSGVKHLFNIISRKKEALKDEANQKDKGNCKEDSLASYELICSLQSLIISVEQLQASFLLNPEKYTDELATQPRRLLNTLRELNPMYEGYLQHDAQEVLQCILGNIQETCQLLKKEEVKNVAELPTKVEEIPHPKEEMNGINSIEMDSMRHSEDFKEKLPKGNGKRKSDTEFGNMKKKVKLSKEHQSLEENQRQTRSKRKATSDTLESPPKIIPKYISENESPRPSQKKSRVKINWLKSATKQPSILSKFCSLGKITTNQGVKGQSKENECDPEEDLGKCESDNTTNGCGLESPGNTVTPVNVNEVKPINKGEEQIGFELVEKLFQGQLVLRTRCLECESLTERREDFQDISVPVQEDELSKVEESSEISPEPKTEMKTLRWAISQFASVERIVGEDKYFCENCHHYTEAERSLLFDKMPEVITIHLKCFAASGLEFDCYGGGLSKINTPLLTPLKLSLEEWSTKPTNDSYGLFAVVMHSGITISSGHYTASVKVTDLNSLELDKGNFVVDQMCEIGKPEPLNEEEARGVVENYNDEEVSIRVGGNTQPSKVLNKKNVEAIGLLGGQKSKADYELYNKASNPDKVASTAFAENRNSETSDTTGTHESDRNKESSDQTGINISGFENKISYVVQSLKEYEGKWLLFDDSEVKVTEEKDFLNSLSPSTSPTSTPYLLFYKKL
In short: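 USP1/UAF1 complex (1nM) preincubated with compound 15 min at room temperature, then Ub-Rho substrate (150nM final) added. Fluorescence read kinetically at 480/540 nm, 6 reads every 60 seconds. Buffer: 50mM HEPES pH 7.8, 0.5mM EDTA, 0.1 mg/ml BSA, 1mM TCEP, 0.01% Tween-20.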
Potency is the fitted concentration of half-maximal effect.

Compound	Potency
COc1ccc(C(=O)CC(=O)c2ccc(C(C)(C)C)cc2)cc1	inactive
COc1c(N2CCNC(C)C2)c(F)cc2c(=O)c(C(=O)O)cn(C3CC3)c12 (stereo not drawn)	inactive
N[C@@H](C(=O)N[C@@H]1C(=O)N2C(C(=O)O)=C(Cl)CS[C@H]12)c1ccccc1	inactive
CC(N)C12CC3CC(CC(C3)C1)C2 (stereo not drawn)	inactive
COc1cc(NS(=O)(=O)c2ccc(N)cc2)nc(OC)n1	inactive
COc1ccc(-c2ccc3cc(C(=O)O)ccc3c2)cc1C12CC3CC(CC(C3)C1)C2	79.4 µM (active)
COc1ccc2c(c1)c(CC(=O)OCC(=O)O)c(C)n2C(=O)c1ccc(Cl)cc1	inactive
COc1ncnc(NS(=O)(=O)c2ccc(N)cc2)c1OC	inactive
